Laboratory results: the supplement of paper PMC9446081
The campaign covered roughly 39,000 compounds. About 220 (0.56%) showed activity. For the sample, actives were picked, then their nearest neighbours and some compounds at random. Unmarked numbers belong to inactive results.

system: Escherichia coli K-12 BW25113; test: relative growth (OD600 normalised to plate interquartile mean) (fraction); higher = less growth inhibition, active = 0.2 or less; details: 50 µM; LB; incubation time: overnight (16-24 h)
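Also: Wild-type cells incubated without shaking, value is the mean of two biological replicates.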

| Structure (SMILES) | relative growth |
| --- | --- |
| Cc1noc(C)c1S(=O)(=O)N(C)C[C@H]1Oc2c(NC(=O)C3CCCCC3)cccc2C(=O)N([C@@H](C)CO)C[C@H]1C | 1.01 |
| NC[C@H]1O[C@H](O[C@H]2[C@@H](O[C@@H]3O[C@H](CO)[C@@H](O)[C@H]3O)[C@@H](O)[C@H](N)C[C@@H]2N)[C@H](N)[C@@H](O)[C@@H]1O | 0.981 |
| CC(C)CNC(=O)C[C@H]1NCCNC1=O | 0.923 |
| CC1=C(C(=O)O)N2C(=O)[C@@H](NC(=O)[C@H](N)C3=CCC=CC3)[C@H]2SC1 | 1.03 |
| CC(Cc1cccc(C(F)(F)F)c1)NCCOC(=O)c1ccccc1.Cl (stereo unspecified) | 0.815 |
| COc1ccc(S(=O)(=O)Nc2ccc3c(c2)C(=O)N([C@H](C)CO)C[C@H](C)[C@H](CN(C)C(=O)Nc2ccccc2)OCCCC[C@@H](C)O3)cc1 | 0.996 |
| Nc1ccc(OCC(=O)N2CCOCC2)cc1 | 1.03 |
| CCNC(=O)C[C@@H]1CC[C@H]2[C@H](COc3ccc(NS(=O)(=O)c4ccccc4C)cc3C(=O)N2C)O1 | 0.981 |
| CN(C)C(=O)C[C@@H]1CC[C@@H]2[C@H](COC[C@H](O)CN2S(=O)(=O)c2ccccc2)O1 | 1.02 |
| O=C(C[C@@H]1C=C[C@H](NC(=O)c2cnccn2)[C@H](CO)O1)NCc1ccccc1F | 1.03 |
| COCCNC(=O)C[C@H]1CC[C@H]2[C@@H](COC[C@@H](O)CN2C(=O)Nc2ccccc2OC)O1 | 0.949 |
| O=c1c(O[C@@H]2O[C@H](CO)[C@@H](O)[C@H](O)[C@@H]2O[C@H]2OC[C@](O)(CO)[C@H]2O)c(-c2ccc(O)c(O)c2)oc2cc(O)cc(O)c12 | 1.02 |
| CN(C)c1cc(CNCC(C)(C)C)c(O)c2c1C[C@H]1C[C@H]3[C@H](N(C)C)C(=O)[C@H](C(N)=O)C(=O)[C@@]3(O)C(=O)[C@@H]1C2=O | 0.0692 (active) |
| Nc1c2ccccc2nc2ccccc12 | 0.0461 (active) |
| CNC[C@H]1Oc2ccc(NC(=O)CCN3CCOCC3)cc2CC(=O)N([C@@H](C)CO)C[C@@H]1C | 0.977 |
| Cc1noc(C)c1S(=O)(=O)Nc1ccc2c(c1)CC(=O)N([C@H](C)CO)C[C@@H](C)[C@H](CN(C)Cc1ccncc1)O2 | 0.995 |
| C[C@@H]1CCCCO[C@H](CN(C)C(=O)c2ccccc2)[C@@H](C)CN([C@@H](C)CO)C(=O)c2cc(NS(=O)(=O)c3ccccc3)ccc2O1 | 0.956 |
| CN(C)c1cc(NC(=O)CNC(C)(C)C)c(O)c2c1C[C@H]1C[C@H]3[C@H](N(C)C)C(=O)C(C(N)=O)=C(O)[C@@]3(O)C(=O)[C@H]1C2=O | 1 |
| CCCCCCCCCCCCCCCC[N+](C)(C)C | 0.0755 (active) |
| COc1ccc([Si](C)(C)[C@@H]2[C@@H](CC(=O)N3CCC[C@H]3CO)O[C@]3(C(=O)N(Cc4cccc(N5CCCCC5=O)c4)c4ccccc43)[C@H]2C)cc1 | 1.02 |
| CC1=C(C(=O)O)N2C(=O)C(NC(=O)C(N)C3=CCC=CC3)C2SC1 (stereo unspecified) | 1.07 |

| Structure (SMILES) | relative growth |
| --- | --- |
| COC(=O)c1cn(CC(=O)N2CCN(C)CC2)nn1 | 0.978 |
| CC(=O)O | 1.01 |
| CN(C)CC(=O)N[C@@H]1CC[C@@H](CC(=O)O)O[C@@H]1CO | 0.983 |
| CON=C(C(=O)NC1C(=O)N2C(C(=O)OCOC(=O)C(C)(C)C)=C(C=Cc3scnc3C)CSC12)c1csc(N)n1 (stereo unspecified) | 0.0492 (active) |
| C[C@H](CO)N1C[C@H](C)[C@@H](CN(C)Cc2ccc(Oc3ccccc3)cc2)Oc2ccc(NC(=O)C3CC3)cc2C1=O | 0.915 |
| C[C@@H]1CN([C@@H](C)CO)S(=O)(=O)c2ccc(Br)cc2O[C@@H]1CN(C)S(=O)(=O)c1ccc(F)cc1 | 1.04 |
| CCCC#Cc1ccc2c(c1)O[C@H](CN(C)Cc1ccc3c(c1)OCO3)[C@H](C)CN([C@H](C)CO)S2(=O)=O | 1.05 |
| CCCCC(O)c1ccccc1 (stereo unspecified) | 0.973 |
| Oc1c(Cl)cc(Cl)cc1Sc1cc(Cl)cc(Cl)c1O | 0.202 |
| C[C@H]1CN([C@@H](C)CO)C(=O)c2cc(NC(=O)CCN3CCOCC3)ccc2O[C@H]1CN(C)C(=O)NC1CCCCC1 | 0.98 |
| Cn1cnc(S(=O)(=O)N2C[C@@H](O)COC[C@H]3O[C@@H](CC(=O)N4CCN(c5ccccc5)CC4)CC[C@@H]32)c1 | 1.02 |
| O=C(NCC[C@@H]1CC[C@H](NS(=O)(=O)c2cccc(F)c2)[C@@H](CO)O1)C1CC1 | 0.987 |
| O=C(OC(C(F)(F)F)C(F)(F)F)N1CCN(Cc2ccc(C(F)(F)F)cc2N2CCCC2)CC1 | 0.994 |
| C[C@H](CO)N1C[C@H](C)[C@@H](CN(C)C)Oc2ccc(NS(C)(=O)=O)cc2CC1=O | 0.983 |
| C=C(CC[C@@H](C)[C@H]1CC[C@@]2(C)C3=C(C[C@H](O)[C@]12C)[C@@]1(C)CC[C@@H](OC(=O)CC(=O)O)C(C)(C)[C@@H]1CC3)[C@@H](C)C(=O)O | 0.89 |
| NCC[C@H](O)C(=O)N[C@@H]1C[C@H](N)[C@@H](O[C@H]2O[C@H](CN)[C@@H](O)[C@H](O)[C@H]2O)[C@H](O)[C@H]1O[C@H]1O[C@H](CO)[C@@H](O)[C@H](N)[C@H]1O | 0.0379 (active) |
| CCCCCCCCCCCCCCCC[N+](C)(C)CCN(Cc1ccc(OC)cc1)c1ncccn1 | 0.555 |
| CC[C@H](C)[C@H](N)C1=N[C@H](C(=O)N[C@@H](CC(C)C)C(=O)N[C@H](CCC(=O)O)C(=O)N[C@H](C(=O)N[C@H]2CCCCNC(=O)[C@H](CC(N)=O)NC(=O)[C@@H](CC(=O)O)NC(=O)[C@H](Cc3cnc[nH]3)NC(=O)[C@@H](Cc3ccccc3)NC(=O)[C@H]([C@@H](C)CC)NC(=O)[C@@H](CCCN)NC2=O)[C@@H](C)CC)CS1 | 0.909 |
| O=C(C[C@H]1C[C@H]2c3cc(NC(=O)Nc4ccc(C(F)(F)F)cc4)ccc3O[C@H]2[C@H](CO)O1)NCc1ccc(Cl)cc1 | 0.973 |
| Oc1c(I)cc(I)c2cccnc12 | 1.04 |
| CC1(C)SC2C(NC(=O)COc3ccccc3)C(=O)N2C1C(=O)[O-].[K+] (stereo unspecified) | 0.598 |

| Structure (SMILES) | relative growth |
| --- | --- |
| C[C@H](CO)N1C[C@H](C)[C@@H](CN(C)C(=O)NC2CCCCC2)Oc2ccc(NC(=O)Nc3cccc4ccccc34)cc2C1=O | 1.04 |
| Cc1ccc(S(=O)(=O)N[C@@H]2C=C[C@H](CC(=O)NCCN3CCCCC3)O[C@@H]2CO)cc1 | 1.01 |
| CC(C)(C)c1ccc(NC(=O)N[C@H]2CCCc3ccccc32)cc1 | 1.03 |
| Oc1ccc(Cl)c2cccnc12 | 0.0534 (active) |
| CC[C@@H]1OC(=O)[C@@H](C)[C@H](O[C@H]2C[C@@](C)(OC)[C@@H](O)[C@H](C)O2)[C@@H](C)[C@H](O)[C@@](C)(O[C@@H]2O[C@H](C)C[C@H](N(C)C)[C@H]2O)C[C@H](C)C(=O)[C@@H](C)[C@H](O)[C@@]1(C)O | 0.427 |
| C=CCC[C@@H](Cc1ccc(F)cc1)C(=O)OC[C@@H](Cc1c[nH]c2ccccc12)NC(=O)[C@@H](CC=C)CC(=O)N(CCO)Cc1ccccc1 | 1.1 |
| C[C@H](CO)N1C[C@H](C)[C@H](CN(C)C(=O)Nc2cccc3ccccc23)Oc2ncc(C#Cc3ccccc3)cc2C1=O | 0.961 |
| CC1CCC2(C)C(C=O)=CCCC2C1(C)CC1OC(O)C(=O)C12CO2 (stereo unspecified) | 0.0462 (active) |
| C[C@H]1CN([C@@H](C)CO)C(=O)c2cccc(NS(C)(=O)=O)c2O[C@@H]1CN(C)Cc1ccc(C(F)(F)F)cc1 | 1.01 |
| C[C@@H]1CN([C@@H](C)CO)C(=O)c2cccc(NC(=O)c3ccc(-c4nccs4)cc3)c2O[C@H]1CN(C)C(=O)Nc1cccc2ccccc12 | 0.886 |
| O=C(O)P(=O)(O)O | 0.0351 (active) |
| O=C(O)c1c(O)c2c([nH]c1=O)CCCC2 | 0.104 (active) |
| C[C@@H]1CCCCO[C@H](CN(C)S(=O)(=O)c2ccc(Cl)cc2)[C@@H](C)CN([C@H](C)CO)C(=O)c2cc(NC(=O)c3ccncc3)ccc2O1 | 1.01 |
| CCCCCCCCCCCCCCCC(=O)OC[C@H](NC(=O)C(Cl)Cl)[C@H](O)c1ccc([N+](=O)[O-])cc1 | 0.604 |
| Cc1cc(C(=O)Nc2cccc3c2O[C@@H](CN(C)C(=O)Nc2ccc4c(c2)OCO4)[C@@H](C)CN([C@@H](C)CO)C3=O)n(C)n1 | 0.987 |
| CC[C@@H](O)C[C@H]1CC[C@H]([C@@H](C)C(=O)O[C@@H](C)C[C@H]2CC[C@H]([C@@H](C)C(=O)O[C@@H](C)C[C@H]3CC[C@H]([C@@H](C)C(=O)O[C@@H](C)C[C@H]4CC[C@H]([C@@H](C)C(=O)O)O4)O3)O2)O1 | 1.06 |
| NCC[C@H]1CC[C@H](NC(=O)NC2CCCCC2)[C@H](CO)O1 | 0.986 |
| CC(C)CCCC(=O)N[C@@H](CCNCS(=O)(=O)O)C(=O)N[C@H](C(=O)N[C@@H](CCNCS(=O)(=O)O)C(=O)N[C@H]1CCNC(=O)[C@H]([C@@H](C)O)NC(=O)[C@H](CCNCS(=O)(=O)O)NC(=O)[C@H](CCNCS(=O)(=O)O)NC(=O)[C@H](CC(C)C)NC(=O)[C@H](CC(C)C)NC(=O)[C@H](CCNCS(=O)(=O)O)NC1=O)[C@@H](C)O | 0.0299 (active) |
| Nc1ncn([C@@H]2O[C@H](CO)[C@@H](O)[C@H]2O)c(=O)n1 | 0.458 |
